Measurements from the antibiotic and cytotoxicity screens of Wong et al. (2023).
Out of some 39,000 compounds screened, about 3,300 (8.5%) were called active. The sample as a whole holds a higher share of actives than the screen did.

These molecules were tested on HepG2 (assay: cytotoxicity call (relative viability < 0.9)). Conditions: 10 µM.
With `CC(C)NC(=O)Nc1ccc2c(c1)C(=O)N([C@H](C)CO)C[C@H](C)[C@H](CN(C)Cc1ccc(C(F)(F)F)cc1)OCCCC[C@@H](C)O2` the cytotoxicity call was “inactive”. With `C[C@@H]1CN([C@@H](C)CO)C(=O)c2cc(NC(=O)Nc3ccc4c(c3)OCO4)ccc2O[C@@H](C)CCCCO[C@@H]1CN(C)Cc1ccc(C(F)(F)F)cc1` the cytotoxicity call was “inactive”. In the case of `C[C@H](CO)N1C[C@H](C)[C@H](CN(C)Cc2ccc(Oc3ccccc3)cc2)Oc2ccc(NC(=O)Cc3cn(C)c4ccccc34)cc2CC1=O`, the cytotoxicity call is reported as “active”. `COCCOC(=O)N1C(=O)[C@@]2(c3cc(C#CC4(O)CCCCCC4)ccc31)[C@H](C(=O)N1CCCCCCC1)[C@H]1C(=O)O[C@H](c3ccccc3)[C@H](c3ccccc3)N1[C@@H]2c1ccc(OCCO)cc1` was tested, and the cytotoxicity call was “active”. `Cc1ccc(S(=O)(=O)N(C)C[C@H]2OCCCC[C@@H](C)Oc3ccc(NC(=O)NC4CCCCC4)cc3C(=O)N([C@@H](C)CO)C[C@H]2C)cc1` was tested, and the cytotoxicity call was “inactive”. `CO[C@H]1CN(C)C(=O)c2cc(NC(=O)NC3CCCCC3)ccc2OC[C@@H](C)N(CCc2ccccc2)C[C@@H]1C` was tested, and the cytotoxicity call was “inactive”. `CC(C)(C)[S@@](=O)N1Cc2cc(C(=O)N3CCCCC3)nc(-c3cccc(C4=CCCC4)c3)c2[C@H]1CCO` was tested, and the cytotoxicity call was “inactive”. For `O=C1C(CCS(=O)c2ccccc2)C(=O)N(c2ccccc2)N1c1ccccc1` (stereo unspecified), the cytotoxicity call was “inactive”. `COCCOC(=O)N1C(=O)[C@@]2(c3cc(C#CC4(O)CCCCCC4)ccc31)[C@H](c1ccccc1OCCO)N1[C@H](c3ccccc3)[C@H](c3ccccc3)OC(=O)[C@H]1[C@@H]2C(=O)N1CCc2cc(OC)c(OC)cc2C1` was tested, and the cytotoxicity call was “inactive”. `CC(C)NC(=O)Nc1ccc2c(c1)C(=O)N([C@H](C)CO)C[C@@H](C)[C@H](CN(C)Cc1ccc(C(F)(F)F)cc1)OCCCC[C@@H](C)O2` was tested, and the cytotoxicity call was “active”. For `Cc1noc(C)c1S(=O)(=O)N(C)C[C@@H]1OCc2cn(nn2)CCCC(=O)N([C@H](C)CO)C[C@@H]1C`, the cytotoxicity call was “inactive”. `COc1ccc(CN(C)C[C@H]2OCCCC[C@H](C)Oc3ccc(NS(=O)(=O)c4ccc(Cl)cc4)cc3C(=O)N([C@H](C)CO)C[C@H]2C)cc1` was tested, and the cytotoxicity call was “inactive”. With `COc1ccc(NC(=O)N(C)C[C@@H]2OCCCC[C@@H](C)Oc3ccc(NS(=O)(=O)c4ccc(C)cc4)cc3C(=O)N([C@@H](C)CO)C[C@@H]2C)cc1` the cytotoxicity call was “inactive”. With `C[C@@H]1CN([C@H](C)CO)C(=O)c2cc(-c3cccc(C(=O)N(C)C)c3)cnc2O[C@H]1CN(C)S(=O)(=O)c1ccc(F)cc1` the cytotoxicity call was “inactive”. With `C[C@H]1CN([C@@H](C)CO)C(=O)c2cc(NC(=O)Cn3cnnn3)ccc2O[C@H]1CN(C)S(=O)(=O)c1cccs1` the cytotoxicity call was “inactive”. With `Cc1ccc(S(=O)(=O)Nc2ccc3c(c2)C(=O)N([C@H](C)CO)C[C@H](C)[C@H](CN(C)Cc2ccc(Cl)c(Cl)c2)OCCCC[C@@H](C)O3)cc1` the cytotoxicity call was “active”. With `C[C@H]1CCCCO[C@@H](CN(C)C(=O)NC2CCCCC2)[C@@H](C)CN([C@@H](C)CO)C(=O)c2cc(NC(=O)Cc3ccccc3)ccc2O1` the cytotoxicity call was “inactive”. For `COCC(=O)Nc1ccc2c(c1)OC[C@@H](C)N(C(=O)Cc1ccccn1)C[C@H](C)[C@@H](OC)CN(C)C2=O`, the cytotoxicity call was “inactive”. `NCCC(=O)N1c2ccccc2Sc2ccccc21` was tested, and the cytotoxicity call was “inactive”. With `NS(=O)(=O)C#Cc1ccccc1` the cytotoxicity call was “active”. For `C[C@H](CO)N1C[C@H](C)[C@H](CN(C)C(=O)Nc2ccc(F)cc2)Oc2ccc(NC(=O)CCN3CCOCC3)cc2CC1=O`, the cytotoxicity call was “inactive”. For `O=C(C[C@@H]1C=C[C@H](NC(=O)c2cccc(F)c2)[C@H](CO)O1)NCCN1CCCC1`, the cytotoxicity call was “inactive”. For `C[C@@H]1CCCCO[C@@H](CN(C)S(=O)(=O)c2ccc(F)cc2)[C@H](C)CN([C@@H](C)CO)C(=O)c2cc(NC(=O)Cc3ccccc3)ccc2O1`, the cytotoxicity call was “inactive”. `CC/C(=C\C(=N\O)C(N)=O)[C@@H](C)[N+](=O)[O-]` was tested, and the cytotoxicity call was “inactive”. In the case of `C[C@@H]1CN([C@H](C)CO)C(=O)c2cc(NC(=O)Nc3ccc(C(F)(F)F)cc3)ccc2O[C@@H](C)CCCCO[C@@H]1CN(C)Cc1ccncc1`, the cytotoxicity call is reported as “active”. `C[C@H](CO)N1C[C@H](C)[C@H](CN(C)Cc2ccc(Cl)c(Cl)c2)Oc2c(NC(=O)Nc3ccc(C(F)(F)F)cc3)cccc2C1=O` was tested, and the cytotoxicity call was “inactive”. `O=C(c1ccco1)N1CCNCC1` was tested, and the cytotoxicity call was “inactive”. With `C[C@@H]1CN([C@H](C)CO)C(=O)c2c(c3ccccc3n2C)-c2ccccc2CO[C@H]1CN(C)Cc1cccc(O)c1` the cytotoxicity call was “inactive”. For `C[C@H]1CN([C@@H](C)CO)C(=O)c2cccc(NS(=O)(=O)c3cn(C)cn3)c2O[C@@H]1CN(C)C(=O)Nc1ccc2c(c1)OCO2`, the cytotoxicity call was “inactive”. `COc1cccc(NC(=O)C[C@@H]2CC[C@H]3[C@@H](COc4ccc(NC(=O)C5CCOCC5)cc4C(=O)N3C)O2)c1` was tested, and the cytotoxicity call was “inactive”. `O=C(C[C@@H]1C[C@H]2c3cc(NC(=O)NC4CCCC4)ccc3O[C@H]2[C@@H](CO)O1)NCc1ccc(Oc2ccccc2)cc1` was tested, and the cytotoxicity call was “inactive”.
